# The supplement of paper PMC9399229
# Structures can show the parent of a compound that is named as a salt. The full ranking holds about 1,900 compounds; the median of “relative cell viability (CellTiter-Glo), compound plus cabozantinib, relative to the cabozantinib arm (arm median 1.05; reference not stated)” is about 1.1, and the lowest 2% start at about 0.15. What follows is part of a selection rich in the lowest values, with near analogues and random picks from the rest.
# Tested on: Hep3B
# Assay: relative cell viability (CellTiter-Glo), compound plus cabozantinib, relative to the cabozantinib arm (arm median 1.05; reference not stated) (fraction); higher = more viable cells (less growth inhibition)
# Settings: cabozantinib 2 µM; 4 days
row,Structure (SMILES),relative cell viability
1,COc1cccc2c1c(O)c(C(=O)N(C)c1ccc(C(F)(F)F)cc1)c(=O)n2C [Tasquinimod],1.19
2,Cc1cccc(-c2nn3c(c2-c2ccnc4ccc(C(N)=O)cc24)CCC3)n1,0.91
3,CC(=O)OCOC(=O)CN(CC(=O)OCOC(C)=O)c1ccccc1OCCOc1ccccc1N(CC(=O)OCOC(C)=O)CC(=O)OCOC(C)=O,1.22
4,CCc1cc(Nc2nccc(-c3c(-c4ccc(OC)c(C(=O)Nc5c(F)cccc5F)c4)nc4ccccn34)n2)c(OC)cc1N1CCC(N2CCN(S(C)(=O)=O)CC2)CC1,1.32
5,CCOC(=O)C1=C(N)Oc2ccc(Br)cc2C1C(C#N)C(=O)OCC (stereo unspecified),1.02
6,CC(C(=O)O)c1ccc(C(=O)c2cccs2)cc1 (stereo unspecified) [Suprofen],1.11
7,COc1ccc(C[C@H](NC(=O)[C@H](C)NC(=O)CN2CCOCC2)C(=O)N[C@@H](Cc2ccccc2)C(=O)[C@@]2(C)CO2)cc1,0.23
8,O=C(O)c1cc(C(F)(F)F)ccc1N1CC[C@H](OCc2ccccn2)C1,0.958
9,CCN1C[C@H](C)n2c(c(O)c3c(=O)n(Cc4ccc(F)c(Cl)c4)nc(C(=O)NC)c32)C1=O,1.14
10,Cc1cccc(C)c1NC(=O)C1CCCCN1C (stereo unspecified) [Mepivacaine HCl],1.03
11,COc1ccc(S(=O)(=O)N(CCO)c2ccccc2CN(C)C/C=C/c2ccc(Cl)cc2)cc1 [KN-93 Phosphate],1.14
12,CC(C)C(=O)Oc1ccc(CO)cc1[C@H](CCN(C(C)C)C(C)C)c1ccccc1 [Fesoterodine Fumarate],1.1
13,"C[C@@H](CN1CC(=O)NC(=O)C1)N1CC(=O)NC(=O)C1 [Dexrazoxane HCl (ICRF-187, ADR-529)]",1.1
14,CN1CCN(CCOc2cc(OC3CCOCC3)c3c(Nc4c(Cl)ccc5c4OCO5)ncnc3c2)CC1 [Saracatinib (AZD0530)],1.09
15,Cn1cc(/C=C2\C(=O)Nc3cccnc32)c2ccccc21,1
16,CC(=O)S[C@@H]1CC2=CC(=O)CC[C@]2(C)[C@H]2CC[C@@]3(C)[C@@H](CC[C@@]34CCC(=O)O4)[C@H]12 [Spironolactone],1.1
17,Cn1c(=O)c2c(ncn2CC(O)CO)n(C)c1=O (stereo unspecified) [Dyphylline],1.22
18,"COc1cc(F)c(F)c(Nc2ccc(I)cc2F)c1NS(=O)(=O)C1(C[C@H](O)CO)CC1 [Refametinib (RDEA119, Bay 86-9766)]",0.196
19,Cn1c(=O)c(F)c(Nc2ccc(I)cc2F)c2c(=O)n(C[C@@H](O)CO)cnc21,0.14
20,CC1=C(C(=O)OC2CCCCC2)C(c2ccc([N+](=O)[O-])cc2)C2=C(CC(C)(C)CC2=O)N1 (stereo unspecified),1.31
21,Cc1c(OCC(F)(F)F)ccnc1C[S+]([O-])c1nc2ccccc2[nH]1 (stereo unspecified) [Lansoprazole],1.2
